AmpC no deterg – qHTS Inhibitors of AmpC Beta-Lactamase (assay without detergent); 330,000 compounds, 0.52% hits; Potency, µM (highest dose often 57.1 µM), for inactives: top-dose activity change, negative = inhibition, actives largely listed as inhibitors; P00811; AmpC nitrocefin hydrolysis, absorbance 480 nm, 0.0001% Triton;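 note: potency is the fitted concentration of half-maximal effect; plate controls were no compound for no effect and no enzyme for full effect; nearly all actives have a fitted effect of over 20% in size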
Target sequence (P00811 whole entry, looked up): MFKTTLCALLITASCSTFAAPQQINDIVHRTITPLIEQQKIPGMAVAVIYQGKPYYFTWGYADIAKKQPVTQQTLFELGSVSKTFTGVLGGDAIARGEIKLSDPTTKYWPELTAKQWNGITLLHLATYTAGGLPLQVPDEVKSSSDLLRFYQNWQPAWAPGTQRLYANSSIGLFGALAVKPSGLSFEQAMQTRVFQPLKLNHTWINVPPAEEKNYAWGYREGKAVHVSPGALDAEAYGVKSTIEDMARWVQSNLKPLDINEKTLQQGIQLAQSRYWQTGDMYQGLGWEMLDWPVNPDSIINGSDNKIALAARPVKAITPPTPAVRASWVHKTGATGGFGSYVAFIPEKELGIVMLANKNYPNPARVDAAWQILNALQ
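AmpC (5.3 nM in the dispensed reagent) in 20 mM phosphate pH 7.0 with 0.01% (detergent screen) or 0.0001% Triton X-100 was preincubated with compounds for 15 min at room temperature. Nitrocefin was then added from an 800 uM solution, and hydrolysis was followed at 480 nm.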
Shiga inhibitor – A qHTS for Small Molecule Inhibitors of Shiga Toxin; AID 2315, 2010; inhibition, % at 38.7 µM; 290,000 compounds, 9.2% hits; Vero cells, Shiga toxin protein synthesis inhibition reporter; in the data active = inhibition mostly above about 28%, no sharp cut-off; inactive = mostly below about 43%; note: 0% is about no effect
NS1 function inh – qHTS Assay for Inhibitors of Influenza NS1 Protein Function | Potency, µM (doses to about 46.1 µM), for the others: at the highest dose activity, positive = more growth | 270,000 compounds, 0.4% hits | AID 2326, 2010; calls by dose curve; note: potency is the fitted concentration of half-maximal effect; actives are rising curves; nearly all actives have a fitted effect of over 50% in size
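S. cerevisiae expressing influenza A NS1, grown in glucose, washed, then diluted 1:100 into pH 6.0 -URA galactose medium with 23 nl compound. Growth recovery read as OD600; NS1-free strain serves as control.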
AmpC inh detg – qHTS Inhibitors of AmpC Beta-Lactamase (assay with detergent) | P00811 | AmpC hydrolysis of nitrocefin, absorbance 480 nm, 0.01% Triton | Potency, µM (doses to about 114 µM), for inactives: at the highest dose activity change, negative = inhibition, usual class: inhibitors | 370,000 compounds, 0.041% hits | AID 485294, 2010;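 note: potency is the fitted concentration of half-maximal effect; 0% = no-compound wells and -100% = no-enzyme wells; nearly all actives have a fitted effect of over 25% in size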
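20 mM phosphate pH 7.0 + 0.01% (detergent screen) or 0.0001% Triton X-100; 5.3 nM AmpC reagent; cpd preinc 15 min RT; nitrocefin (800 uM stock) to start; A480 q20 s × 4 min; Activity was normalised to no-enzyme and no-compound control wells.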
Cycloheximide cs – Cycloheximide Counterscreen for Small Molecule Inhibitors of Shiga Toxin | cell reporter, cycloheximide protein synthesis inhibition counterscreen | max response, % | 300,000 compounds, 12% hits; in the data active = max response mostly above about 13%, no sharp cut-off; inactive = mostly below about 14%; note: read at 38.3 µM for the half of the compounds with a filed dose; 0% is about no effect
Numbers without * were called inactive. This is one part of a sample in which hits are shown more often than they occur. Unless noted, calls come from the whole dose curve; as a rule, active = well fitted curve in the direction sought with a large enough effect; inconclusive = small, poorly fitted or top-dose-only effect, or another doubt; inactive = no such curve, though single readings can be large; an effect the other way counts as inactive or inconclusive.

`COc1ccc2c(Cl)c(C(=O)N/N=C/c3ccncc3)sc2c1` gave AmpC no deterg -41%, Shiga inhibitor 24, NS1 function inh 10%, AmpC inh detg -3% and Cycloheximide cs 17.
For Cc1cccn2cc(-c3cc4ccccc4oc3=O)nc12 the results were AmpC no deterg 1%, Shiga inhibitor 111*, NS1 function inh 2%, AmpC inh detg -6% and Cycloheximide cs 53*.
C[C@]12CCC(=O)C=C1C=C[C@@H]1[C@@H]2CC[C@@]2(C)[C@H]1CC[C@@]21CCC(=O)O1 was read as AmpC no deterg 8%, Shiga inhibitor -8, NS1 function inh -7%, AmpC inh detg -4% and Cycloheximide cs -3.
For COc1cccc(C(=O)Nc2ccc(F)c(F)c2F)c1 the results were AmpC no deterg -27%, Shiga inhibitor 136*, NS1 function inh -10%, AmpC inh detg -9% and Cycloheximide cs 35*.
COc1cccc(NC(=O)CSc2nc(O)c(C/C=C/c3ccccc3)c(=O)[nH]2)c1 was read as AmpC inh detg 8%.
Screening COc1cccc(C2C=C(Nc3ccccc3)C(=O)N2c2ccccc2)c1 (stereo not drawn) returned AmpC no deterg -57%, Shiga inhibitor 19*, NS1 function inh inconclusive, AmpC inh detg 4% and Cycloheximide cs 27*.
CC(=O)Nc1nc(C)c(C(C)=O)s1 was read as AmpC no deterg -16%, Shiga inhibitor -14, NS1 function inh -3%, AmpC inh detg -5% and Cycloheximide cs -1.
Screening COc1cc2c(=O)n(Cc3ccccc3Cl)c(=O)n(CC(=O)Nc3ccc(C)c(C)c3)c2cc1OC returned AmpC inh detg 13%.
COCCn1c(=NC(=O)C(C)(C)C)sc2cc([N+](=O)[O-])ccc21 was read as AmpC no deterg -14%, Shiga inhibitor 9, NS1 function inh 7%, AmpC inh detg inconclusive and Cycloheximide cs 19*.
N#Cc1nc(-c2cccs2)oc1NCCc1ccccc1 was read as AmpC no deterg -35%, Shiga inhibitor 74*, NS1 function inh -141%, AmpC inh detg -11% and Cycloheximide cs 34.
For COc1ccc(C2CC(c3ccc(OC)c(OC)c3)=NN2S(C)(=O)=O)cc1 (stereo not drawn) the results were AmpC no deterg 52%, Shiga inhibitor 88*, NS1 function inh -16%, AmpC inh detg 2% and Cycloheximide cs 63*.
Screening CCOC(=O)c1sc(NC(=O)CSc2n[nH]c(-c3ccccc3)n2)c(C#N)c1C returned AmpC no deterg -39%, Shiga inhibitor 20, NS1 function inh -112%, AmpC inh detg -3% and Cycloheximide cs 9.
CS(=O)(=O)N1N=C(c2ccccc2)CC1c1ccc2nccnc2c1 (stereo not drawn) was read as AmpC no deterg -11%, Shiga inhibitor 63*, NS1 function inh 9%, AmpC inh detg inconclusive and Cycloheximide cs 18.
`c1ccc(Oc2cc(-n3cncn3)ncn2)cc1` gave AmpC no deterg -23%, Shiga inhibitor 39*, NS1 function inh 1%, AmpC inh detg inconclusive and Cycloheximide cs 15.
For COc1ccccc1CNc1nc(-c2ccco2)nn1S(=O)(=O)c1ccc(C)cc1 the results were AmpC inh detg 13%.
`CN(C(=O)c1cccc(COc2ccc(Cl)cc2Cl)c1)c1ccccc1` gave AmpC no deterg 6%, Shiga inhibitor 185*, NS1 function inh -13%, AmpC inh detg -1% and Cycloheximide cs 171*.
`O=C(OCC(=O)C12CC3CC(CC(C3)C1)C2)c1ccc(O)cc1` gave AmpC no deterg -27%.
For CN(Cc1cnccn1)C(=O)C1CCC(=O)N(CCc2ccccc2)C1 (stereo not drawn) the results were AmpC no deterg -14%, Shiga inhibitor -5, NS1 function inh 13%, AmpC inh detg -2% and Cycloheximide cs -3.
For Cc1ccc(/C=C2/SC(=S)N(CCCC(=O)Nc3ccc(O)cc3)C2=O)cc1 the results were AmpC no deterg -1%, Shiga inhibitor 25*, NS1 function inh -4%, AmpC inh detg -2% and Cycloheximide cs 31*.
CN(CC(=O)Nc1ccccc1Cl)C1CCCCC1 was read as AmpC no deterg -3%, Shiga inhibitor 15, NS1 function inh -1%, AmpC inh detg 0% and Cycloheximide cs 7.
`Cc1ccc(OCCNC(=O)/C=C/c2ccccc2)cc1` gave AmpC no deterg -29%, Shiga inhibitor 14, NS1 function inh 4%, AmpC inh detg inconclusive and Cycloheximide cs 2.
`O=C(Nc1ccccn1)c1ccc2ccccc2n1` gave AmpC no deterg -11%, Shiga inhibitor 81*, NS1 function inh -62%, AmpC inh detg -10% and Cycloheximide cs 66*.
O=C(Nc1nc(=O)c2ccccc2s1)c1ccc(Cl)cc1 was read as AmpC no deterg -20%, Shiga inhibitor 34, NS1 function inh 26%, AmpC inh detg 1% and Cycloheximide cs 19*.
`CCc1noc(C)c1C(=O)Nc1ccc(C(F)(F)F)cc1` gave AmpC no deterg 0%, Shiga inhibitor -17, NS1 function inh 8%, AmpC inh detg 2% and Cycloheximide cs -4.
`CC(C)(C)OC(=O)NCCCC(CCCNC(=O)OC(C)(C)C)C(=O)O` gave AmpC no deterg -13%, Shiga inhibitor -12, NS1 function inh 5%, AmpC inh detg -10% and Cycloheximide cs 9.
Cc1cc(C)n2nc(SCC(=O)Nc3cc(Cl)ccc3C)nc2n1 was read as AmpC inh detg -2%.
Screening N#Cc1c(SCC(=O)Nc2cccc(C(F)(F)F)c2)sc2c(O)cc(=O)[nH]c12 returned AmpC no deterg 22µM*, Shiga inhibitor 16, NS1 function inh 11%, AmpC inh detg inconclusive and Cycloheximide cs -1.
O=C(Nc1cccc(Cl)c1)c1ccc2c(c1)OCCO2 was read as AmpC no deterg -29%, Shiga inhibitor 60*, NS1 function inh -113%, AmpC inh detg inconclusive and Cycloheximide cs 32*.
For CCOC(=O)c1cnc2ccc(Cl)cc2c1NCCN(C)C the results were AmpC no deterg -1%, Shiga inhibitor 35, NS1 function inh -15%, AmpC inh detg 2% and Cycloheximide cs 26*.
Screening COC(=O)c1ccc(NC(=O)n2ncc3c(C)cccc32)cc1 returned AmpC inh detg 10%.
For O=C(CCc1nnc(CCCc2ccccc2)o1)NCC(F)(F)F the results were AmpC no deterg 3%, Shiga inhibitor 39*, NS1 function inh -2%, AmpC inh detg -5% and Cycloheximide cs 36*.
`CC(O)CNc1ccc(-c2n[nH]c(=O)c3ccccc23)cc1[N+](=O)[O-]` (stereo not drawn) gave AmpC no deterg -7%, Shiga inhibitor -17, NS1 function inh 4%, AmpC inh detg -11% and Cycloheximide cs 22*.

Bioassay records as filed in PubChem.
